Outcome data for 18 compounds are collected here from PubChem BioAssay AID651681 (Broad Institute, 2012).

SMILES strings stand for the structures. Activity calls are given as the source filed them.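 The calls were made as follows: active = compound with fitted CDK2 half-maximal potency at or below twice its top tested dose; inconclusive = flat curve near 30 to 70% inhibition, or poor fit; inactive = the rest.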

The target of this assay is Cyclin-dependent kinase 2 (Homo sapiens) + Cyclin-A2 (Homo sapiens) (UniProt P20248+P24941). Briefly: blockade of human CDK2 kinase activity – biochemical, dry powder, set 3, selectivity assay for Dyrk1A inhibitor project, dose response (AID 651681).
Sequence of Cyclin-dependent kinase 2 (Homo sapiens) + Cyclin-A2 (Homo sapiens) (P20248 whole entry, looked up, one chain of several): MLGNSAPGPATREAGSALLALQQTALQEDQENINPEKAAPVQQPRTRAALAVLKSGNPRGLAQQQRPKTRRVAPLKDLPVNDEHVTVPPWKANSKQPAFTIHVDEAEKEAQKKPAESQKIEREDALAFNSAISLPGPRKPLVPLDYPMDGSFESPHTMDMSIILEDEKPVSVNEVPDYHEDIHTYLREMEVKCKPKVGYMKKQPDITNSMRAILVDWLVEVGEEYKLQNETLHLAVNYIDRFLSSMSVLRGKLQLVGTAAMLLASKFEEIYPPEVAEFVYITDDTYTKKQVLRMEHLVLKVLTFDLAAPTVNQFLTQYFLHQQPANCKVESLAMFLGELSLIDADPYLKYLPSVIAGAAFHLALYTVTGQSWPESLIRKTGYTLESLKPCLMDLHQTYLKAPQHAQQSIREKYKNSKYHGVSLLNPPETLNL

As to `Cc1ccc(S(=O)(=O)N(C)CC(=O)Nc2nc3ccc(Cl)cc3s2)cc1C`, the outcome was inactive. In the case of `Cc1ccccc1S(=O)(=O)Cc1ccc(C(=O)NC(C)c2ccc3c(c2)OCCO3)o1` (stereo not drawn), the outcome was inactive. For the compound `CCCCN(c1nc2ccccc2s1)S(=O)(=O)c1ccc(Cl)cc1`, the result was inactive. Consider `COc1ccc2nc(NC(=O)C3CCN(S(=O)(=O)c4ccc(C)cc4)CC3)sc2c1`, for which the outcome was inactive. The value for `Cc1ccc(S(=O)(=O)N(C)CC(=O)Nc2nc3ccccc3s2)cc1` was “inactive”. Under `CC(C)n1cnc2cc(NCc3cccc4ccccc34)ccc21` stands “inactive”.

`COc1ccc2nc(NC(=O)CN(C)S(=O)(=O)c3ccc(F)cc3)sc2c1`: the result was inactive. In the case of `COc1ccc(S(=O)(=O)N2CCCC(C(=O)Nc3nc4ccccc4s3)C2)cc1` (stereo not drawn), the result was inactive. The value for `CN(CC(=O)Nc1nc2ccc(F)cc2s1)S(=O)(=O)c1ccc(Cl)cc1` was “inactive”; that for `Clc1ccc(CSc2nc(Nc3ccc4c(c3)OCO4)c3ccccc3n2)cc1` was “inactive”; that for `COc1ccc(CNC(=O)c2sc3ccccc3c2Cl)cc1` was “inactive”. `COc1ccc2c(Cl)c(C(=O)NC(C)C)sc2c1`: the result was inactive. Under `Cc1cccc2sc(NC(=O)CN(C)S(=O)(=O)c3ccc(Cl)cc3)nc12` stands “inactive”.

For `COc1ccc2nc(NC(=O)C3CCCN(S(=O)(=O)c4cccc5cccnc45)C3)sc2c1` (stereo not drawn), the result was inactive.

For `COc1ccc(OC)c(CNC(=O)c2sc3ccccc3c2Cl)c1`, the outcome was inactive. As to `COc1ccc(C2=Nn3c(nnc3-c3ccncc3)SC2)cc1`, the result was inactive.

As for `Cc1csc(NC(=O)C2CCCN(S(=O)(=O)c3cccc4nonc34)C2)n1` (stereo not drawn), the outcome was inactive. For `COc1ccc2nc(NC(=O)C3CCCN(S(=O)(=O)c4cccc5nsnc45)C3)sc2c1` (stereo not drawn), the outcome was inactive.
